# Laboratory results from the supplement of paper PMC6555819.
# What was measured:
# Assay in all cases: PBM binding z-score (relative to random genomic background probes); higher = stronger binding; sequences stand for … in GC…GCGATTGACAGCGTAGAATGAAGG
# [1] = test system: FXR:RXRa (NR concentration 270 nM, RXRa partner concentration 90 nM)
# Outline: (§1)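 For binding z-scores, the reference was random background probes on custom Agilent 4×180K protein-binding microarrays. These arrays were incubated 1 h with ligand-free nuclear receptor dimers in PBS pH 7.4, 2% milk, 0.02% Triton X-100, 1 mM DTT, 0.2 mg/mL BSA and 0.4 mg/ml salmon testes DNA. Fluorescence was scanned after antibody detection of each partner (one per run) and regression-normalized.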
# [2] = test system: LXRa:RXRa (NR concentration 270 nM, RXRa partner concentration 90 nM)
# Outline: as §1
# [3] = test system: LXRa homodimer (NR concentration 270 nM)
# Outline: as §1
# [4] = test system: LXRb:RXRa (NR concentration 270 nM, RXRa partner concentration 90 nM)
# Outline: as §1
# [5] = test system: LXRb homodimer (NR concentration 270 nM)
# Outline: as §1
# [6] = test system: PPARa:RXRa (NR concentration 270 nM, RXRa partner concentration 90 nM)
# Outline: as §1
# [7] = test system: PPARg:RXRa (NR concentration 180 nM, RXRa partner concentration 90 nM)
# Outline: as §1
# [8] = test system: PPARg:RXRa 270nM:90nM, anti-RXR (NR concentration 270 nM, RXRa partner concentration 90 nM)
# Outline: as §1
# [9] = test system: PPARg:RXRa 30nM:10nM, anti-RXR (NR concentration 30 nM, RXRa partner concentration 10 nM)
# Outline: as §1
# [10] = test system: PPARg:RXRa 90nM:30nM, anti-RXR (NR concentration 90 nM, RXRa partner concentration 30 nM)
# Outline: as §1
# [11] = test system: PPARg:RXRa DBDmut IVT, anti-RXR (DBD mutation: RXRa K156A/R161A, NR concentration 270 nM, RXRa partner concentration 90 nM)
# Outline: as §1
# [12] = test system: PPARg:RXRa IVT, anti-PPARg (NR concentration 270 nM, RXRa partner concentration 90 nM)
# Outline: as §1
# [13] = test system: PPARg DBDmut:RXRa IVT, anti-PPARg (DBD mutation: PPARg1 K132A/R137A, NR concentration 270 nM, RXRa partner concentration 90 nM)
# Outline: as §1
# [14] = test system: PPARg DBDmut IVT, anti-PPARg (DBD mutation: PPARg1 K132A/R137A, NR concentration 270 nM)
# Outline: as §1
# [15] = test system: PPARg homodimer (NR concentration 180 nM)
# Outline: as §1
# [16] = test system: PXR:RXRa (NR concentration 270 nM, RXRa partner concentration 90 nM)
# Outline: as §1
# [17] = test system: PXR homodimer (NR concentration 270 nM)
# Outline: as §1
# [18] = test system: RARa:RXR (NR concentration 270 nM, RXRa partner concentration 90 nM)
# Outline: as §1
# [19] = test system: RARa homodimer (NR concentration 270 nM)
# Outline: as §1
# [20] = test system: RARb:RXRa (NR concentration 270 nM, RXRa partner concentration 90 nM)
# Outline: as §1
Sequence,PBM binding z-score [1],PBM binding z-score [2],PBM binding z-score [3],PBM binding z-score [4],PBM binding z-score [5],PBM binding z-score [6],PBM binding z-score [7],PBM binding z-score [8],PBM binding z-score [9],PBM binding z-score [10],PBM binding z-score [11],PBM binding z-score [12],PBM binding z-score [13],PBM binding z-score [14],PBM binding z-score [15],PBM binding z-score [16],PBM binding z-score [17],PBM binding z-score [18],PBM binding z-score [19],PBM binding z-score [20]
CTTCCAAGGTCAGCAGGTCAGTGAAAGCGACGTG,5.62,4.48,0.986,3.24,0.067,4.87,3.78,4.64,1.14,3.27,3.41,3.82,-0.278,-0.339,3.61,3.42,0.858,4.68,1.77,5.26
CCTAGCAGGCCAGCGTCACTCAAGCATTTCGCTT,-0.634,-0.323,-0.436,-0.45,-0.612,-0.652,-0.466,-1.02,-1.25,-0.939,0.696,-0.171,-1.15,-1.61,-0.299,-0.806,-0.554,-0.721,-0.187,-0.122
TAGCCTAGGTCATTCAGGGTCCAGTATAGAAAGC,4.67,4.27,0.918,3.01,0.48,3.74,1.99,2.11,0.487,1.23,1.57,2.74,0.533,0.0908,1.38,3.27,0.324,2.84,-0.0201,3.77
CCTTACGAGTCACTCCAGGTTATAGCATCGGAGT,1.35,4.98,1.69,1.55,0.939,0.751,0.539,0.0713,-0.0643,-0.0945,0.574,0.424,0.623,0.364,1.41,1.2,1.12,0.999,1.56,0.664
TCAGACAGGTGAAGGGAACTCAGGTACGCAGTCG,0.945,0.772,0.0804,0.859,0.193,1.25,0.602,2.23,3.93,2.93,2.87,0.387,-0.0761,-0.559,0.811,0.733,0.499,0.697,0.593,1.04
TCTTGTAGATCAATACAGGTTAAGAAAGTGCGCT,0.747,2.01,0.393,1.23,0.0132,1.29,0.19,1.49,2.99,2.11,2.28,1.23,0.912,1.31,1.18,1.76,0.308,1.1,0.461,0.5
CTACAAAGGTGAACAAGGTCGTTGATTACTATTC,2.91,2.94,0.453,3.1,-0.0435,4.39,3.3,3.46,0.912,2.84,3.31,3.77,0.982,0.418,1.57,3.89,2.18,3.61,0.686,3.63
TGTCAAATTTCAAAGGTAACGTAAGTATCCACAC,0.556,0.784,-0.0184,0.869,0.492,0.954,0.712,1.41,1.62,1.41,-0.296,1.37,1,1.11,0.532,0.473,0.33,0.98,0.848,1.04
ATATGTAGGTTAGCTGCGGTCATTCAGACTAGGC,1.46,5.96,4.17,2.56,0.134,2.82,3.47,3.02,0.942,2.27,6.89,6.05,1.21,1.12,0.698,3.39,0.151,1.21,0.221,1.88
CGAACTAGGTCATTGACAGCACAGTGAATAGTAA,4.2,2.64,0.265,2.07,0.329,4.78,7.32,6.23,3.86,5.6,7.82,8.09,2.12,2.03,1.52,1.18,0.34,1.77,0.733,3.58
GCGACTGGGGCAAAGAAGGTTACCATAAGGTTGG,1.24,0.788,-0.0747,1.06,-0.824,1.72,1.56,2.22,0.513,1.66,4.68,3.4,-0.0271,-0.382,0.618,1.11,-0.136,1.22,-0.528,1.59
TCTATTAGTTGATTAGGGAAACCGAAACAGCGGA,0.843,0.826,0.343,0.602,0.852,0.623,-0.0137,2.16,3.69,3.2,2.16,0.295,0.834,0.978,1.03,0.624,1.07,0.778,1.68,0.394
CAAACTAGGTCACAGGTCAAAGTCGAGCCAACCA,6.7,5.19,3.25,4.68,1.16,6.88,12.3,9.67,10.4,11,8.4,9.27,4.16,4.09,4.17,4.41,0.711,5.81,0.827,4.7
CCTAGTGGGCCACGAAAGGTCATTGATTCAGTGA,3.59,5.34,4.51,4.3,0.26,4.7,4.51,4.88,2.04,4.15,5.45,5.59,0.164,-0.293,2.95,5.35,1.17,5.06,0.966,3.93
CCGACTCGGGCATAAGGTTACCATAAGCCAGCCC,0.235,2.34,-0.549,0.615,-1.1,1.14,0.783,1.19,-0.332,0.652,0.661,-0.167,-1.02,-2,0.278,0.0235,-0.204,0.884,-0.315,1.36
CCGACTGGGGCAAGGTTCCCATAACGCACAGCCA,-0.116,-0.36,-0.312,-0.226,-1.24,1.17,3.1,3.89,2.1,3.38,2.36,3.12,-0.684,-0.962,0.192,-0.613,-0.376,-0.115,-0.502,0.825
ATCGAAAAGTCGTGAGGTGAGTATACAGAAAGGC,0.379,0.127,-0.461,-0.0752,-0.13,0.351,0.623,-0.104,0.404,0.0436,-0.639,0.331,0.929,1,0.473,0.0533,-0.117,0.486,0.556,0.552
GCTGCTCGGTCAGGTTGGTCAGCTAACGGGTACG,-0.343,-0.331,-0.448,-0.697,-0.583,-0.536,-0.75,-0.709,-0.71,-1.1,-0.244,-0.303,-1.15,-1.51,-0.397,-0.721,-0.841,-0.696,-0.978,1.94
